Experimental findings from PubChem BioAssay (Tox21) are described below.

A short description of assay [1]: qHTS assay to identify small molecule antagonists of the androgen receptor (AR) signaling pathway using the MDA cell line in the presence of 0.5 nM R1881 - cell viability counter screen (AID 1259242). Note: nearly all actives have a fitted effect of over 45% in size. The gist of the method: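 Viability of MDA-kb2 cells was multiplexed with the luciferase AR readout; after 16 hr with compounds and R1881 at 0.5 nM final, CellTiter-Fluor fluorescence was recorded.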

The target in assay [2] is Estrogen receptor (Homo sapiens) (UniProt P03372). As to the kind of experiment: qHTS assay to identify small molecule antagonists of the estrogen receptor alpha (ER-alpha) signaling pathway using the BG1 cell line in the presence of 0.1 nM 17-beta-estradiol (AID 1259244). Note: nearly all actives have a fitted effect of over 50% in size. Note: potency is the fitted concentration of half-maximal effect. The gist of the method: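 Estradiol at 0.1 nM (final) stimulates the endogenous ER-alpha of VM7Luc4E2 cells carrying an ERE-driven luciferase; compounds are co-incubated 22 h at 37C and luciferase output quantified by luminescence.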
Sequence of Estrogen receptor (Homo sapiens) (P03372 whole entry, looked up): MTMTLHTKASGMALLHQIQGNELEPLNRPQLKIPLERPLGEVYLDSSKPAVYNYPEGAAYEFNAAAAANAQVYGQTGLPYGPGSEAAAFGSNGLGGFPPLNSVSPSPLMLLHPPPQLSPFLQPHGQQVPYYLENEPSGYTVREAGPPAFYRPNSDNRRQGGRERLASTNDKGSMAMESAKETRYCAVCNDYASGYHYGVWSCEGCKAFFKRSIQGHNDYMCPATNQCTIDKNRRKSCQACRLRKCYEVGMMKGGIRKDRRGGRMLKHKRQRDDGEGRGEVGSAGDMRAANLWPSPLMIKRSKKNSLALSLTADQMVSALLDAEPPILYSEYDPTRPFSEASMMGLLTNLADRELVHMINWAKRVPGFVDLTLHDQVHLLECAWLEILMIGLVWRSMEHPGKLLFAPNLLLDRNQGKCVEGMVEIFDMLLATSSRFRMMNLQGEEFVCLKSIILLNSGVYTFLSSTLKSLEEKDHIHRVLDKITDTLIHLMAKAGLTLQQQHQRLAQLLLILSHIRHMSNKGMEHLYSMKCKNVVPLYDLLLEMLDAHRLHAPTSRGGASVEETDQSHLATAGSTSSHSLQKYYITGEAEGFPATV

The nature of assay [3]: qHTS assay to identify small molecule HDAC inhibitors (AID 1259364).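 Note: wild-type HCT-116 cells with endogenous class I/II HDAC activity; top concentration of the series differs between compounds; nearly all actives have a fitted effect of over 45% in size.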 An outline of the steps: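 Read-out: luminescence of HDAC-Glo I/II reagent, 30 min RT, reflecting class I/II deacetylase activity in whole HCT-116 cells pre-exposed 2 h to DMSO-dissolved compounds.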
(In qHTS, concentration-response curves come from the screen itself.)

Assay [4] is described as follows: qHTS assay to identify small molecule HDAC inhibitors - cell viability counter screen (AID 1259365). Note: series mostly up to about 92 µM; nearly all actives have a fitted effect of over 50% in size. The gist of the method: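 Following a 2hr exposure of overnight-plated wild-type HCT-116 cells to DMSO-delivered compounds, CellTiter-Glo was added and luminescence recorded after 30min at room temperature.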
Assay [5] in a line: qHTS assay to identify small molecule agonists of the sonic hedgehog signaling (Shh) pathway - cell viability counter screen (AID 1259366). Note: nearly all actives have a fitted effect of over 50% in size. The gist of the method: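 After a 4hr attachment at 37C, NIH/3T3 cells bearing an integrated Gli1-driven luciferase reporter were dosed with compounds. Treatment lasted 24hr, with the final hour including CellTiter-Fluor for a fluorescence viability measurement.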

Assay [6] in a line: qHTS assay to identify small molecule antagonists of the sonic hedgehog signaling (Shh) pathway - cell viability counter screen (AID 1259367). Note: nearly all actives have a fitted effect of over 55% in size. An outline of the steps: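 NIH/3T3-derived Gli1-Luc reporter cells (2,000 per well) rested 4 hr at 37 C, then received DMSO compounds plus conditioned medium. After 23 hr of treatment, CellTiter-Fluor was added for 1 hr at 37C and fluorescence read.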

The nature of assay [7]: qHTS assay to identify small molecule agonists of the sonic hedgehog signaling (Shh) pathway (AID 1259368; calls by dose curve;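 note: NIH/3T3-derived 3T3Gli1-Luc cells carrying a stable Gli1-driven firefly luciferase reporter; series mostly up to about 92 µM; nearly all actives have a fitted effect of over 15% in size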). The gist of the method: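 A Gli1 transcriptional response element controlled firefly luciferase in 3T3Gli1-Luc cells. Compounds and a positive control were added 4 hr after plating, and cells were incubated a further 24 hr at 37 C before luminescence detection.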
Assay [8] can be described thus: qHTS assay to identify small molecule antagonists of the sonic hedgehog signaling (Shh) pathway (AID 1259369; calls by dose curve; note: nearly all actives have a fitted effect of over 45% in size). The gist of the method:
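For antagonist detection, the reporter line received test compounds together with conditioned medium, incubated 24hr at 37 C, 5% CO2, then luminescence was recorded following 30min room-temperature luciferase reagent incubation.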

Assay [9] concerns the target Estrogen receptor beta (Homo sapiens) (UniProt Q92731). As to the kind of experiment: qHTS assay to identify small molecule agonists of the estrogen receptor beta (ER-beta) signaling pathway (AID 1259377; active = well fitted activation curve with a large enough effect in the signal ratio in the repeat runs, not every such curve was filed as active; the % refers to the signal ratio). An outline of the steps: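 In HEK293T cells bearing a UAS-beta-lactamase reporter under ER-beta control, DMSO-delivered compounds were incubated for 16 hr at 37C. Activity was detected as fluorescence 2 hours after LiveBLAzer B/G FRET substrate addition.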

For assay [10] the target is unchanged. The assay is described as follows: qHTS assay to identify small molecule antagonists of the estrogen receptor beta (ER-beta) signaling pathway (AID 1259378; active = well fitted inhibition curve with a large enough effect in the signal ratio in the repeat runs, not every such curve was filed as active; the % refers to the signal ratio). The gist of the method:
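ER-beta-UAS-bla HEK293T (GripTite) cells in 2% charcoal-stripped FBS medium were preincubated 6 hr at 37C, dosed with compound, then stimulated with 1 nM E2 (final) for 16 hr; beta-lactamase reporter read by B/G FRET fluorescence after 2 hr substrate loading.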

A short description of assay [11]: qHTS assay to identify small molecule agonists of the androgen receptor (AR) signaling pathway in the presence of an antagonist - cell viability counter screen (AID 1259379).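 Note: MDA-kb2 human breast cancer cells carrying an MMTV luciferase reporter; series mostly up to about 92 µM; nearly all actives have a fitted effect of over 25% in size.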 An outline of the steps:
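Seed MDA-kb2 at 3,000 cells/well; incubate 5 hr, 37C, 0% CO2. Add nilutamide to 3.0uM final, then pin compounds at 15 concentrations. Incubate 16 hr. Add CellTiter-Fluor at 15 hr, read fluorescence after 1 hr.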

A short description of assay [12]: qHTS assay to identify small molecule agonists of the estrogen receptor beta (ER-beta) signaling pathway - cell viability counter screen (AID 1259380). Note: nearly all actives have a fitted effect of over 30% in size. The gist of the method:
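CellTiter-Glo read, 30 min RT, same wells as bla assay; cells ER-beta-UAS-bla HEK293T; 16 hr compound, 37C; medium 2% charcoal-stripped FBS.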

The nature of assay [13]: qHTS assay to identify small molecule antagonists of the estrogen receptor beta (ER-beta) signaling pathway - cell viability counter screen (AID 1259382). Note: series mostly up to about 92 µM; nearly all actives have a fitted effect of over 55% in size. An outline of the steps:
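In this multiplexed counter screen, cells were seeded at 2,000 per well in medium with 2% charcoal-stripped FBS and incubated 6 hr before compound and 1nM final E2 were added. Sixteen hours later, ATP-based luminescence reported viability.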

In assay [14] the target is Estrogen receptor (Homo sapiens) (UniProt P03372). The assay is described as follows: qHTS assay to identify small molecule agonists of the estrogen receptor alpha (ER-alpha) signaling pathway in the presence of an antagonist (AID 1259383; calls by dose curve; note: top concentration of the series differs between compounds; nearly all actives have a fitted effect of over 15% in size). An outline of the steps: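 Stably transfected VM7Luc4E2 reporter cells, kept 5 days in charcoal-stripped serum, received ICI-182,780 at 10.0nM final before compound addition. Following 22hr incubation at 37C and 5% CO2, luciferase signal was read by luminescence.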

A short description of assay [15]: qHTS assay to identify small molecule phospholipidosis (PLD) inducers (AID 1259344; active = well fitted curve in the direction sought with a large enough effect; an effect the other way counts as inactive or inconclusive). The gist of the method:
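HepG2 cells on collagen I, attached 4 h at 37 C, were co-treated with compound and LipidTOX Red dye for 24 h at 37 C, then fixed with paraformaldehyde plus Hoechst 33342 and imaged by high-content microscopy for phospholipid accumulation.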

Assay [16] can be described thus: qHTS assay to identify small molecule agonists of the estrogen receptor alpha (ER-alpha) signaling pathway in the presence of an antagonist - cell viability counter screen (AID 1259386).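 Note: series mostly up to about 92 µM; cells exposed to compounds for 22 h at 37 °C before the viability read; nearly all actives have a fitted effect of over 30% in size.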 An outline of the steps: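 Viability counter screen using VM7Luc4E2 (full-length ER-alpha, four ERE-luciferase). The cells were treated with compounds alongside ICI-182,780 10.0nM for 22hr, and live-cell protease fluorescence was quantified with CellTiter-Fluor.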

A short description of assay [17]: qHTS assay to identify small molecule agonists or antagonists of the thyroid stimulating hormone receptor (TSHR) signaling pathway - wild type cell line counter screen (AID 1259384; calls by dose curve). An outline of the steps:
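Wild-type HEK293 cells were plated 18 h at 37 C/5% CO2, pin-dosed with compound plus Ro20-1724 medium, held 30 min at room temperature, then given cAMP-d2 and anti-cAMP-cryptate; fluorescence was read after 1 h. Fifteen concentrations, triplicate.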

Assay [18] has as its target Thyrotropin receptor (Homo sapiens) (UniProt P16473). As to the kind of experiment: qHTS assay to identify small molecule antagonists of the thyroid stimulating hormone receptor (TSHR) signaling pathway (AID 1259385; calls by dose curve; note: nearly all actives have a fitted effect of over 20% in size). An outline of the steps:
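TSHR-HEK293 cells were plated and held 18 h at 37C/5% CO2, then given compound plus Ro20-1724 and stimulated with TSH at 1.5 ng/mL final. After 30 min at room temperature, cAMP was detected with cAMP-d2/anti-cAMP-cryptate (1 h) by fluorescence.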

Assay [19] concerns the target Androgen receptor (Homo sapiens) (UniProt P10275). The assay is described as follows: qHTS assay to identify small molecule antagonists of the androgen receptor (AR) signaling pathway using the MDA cell line in the presence of 0.5 nM R1881 (AID 1259243). Note: nearly all actives have a fitted effect of over 50% in size. An outline of the steps:
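Reporter cells cultured without CO2 receive test chemicals, then 0.5 nM R1881 final; after 16 hr at 37C, ONE-Glo is added and light output recorded.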

Assay [20] shares this target. The assay is described as follows: qHTS assay to identify small molecule agonists of the androgen receptor (AR) signaling pathway in the presence of an antagonist (AID 1259381; calls by dose curve; note: nearly all actives have a fitted effect of over 15% in size). The gist of the method: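 Test compounds at 15 concentrations were incubated for 16hr with MDA-kb2 reporter cells in presence of 3.0uM nilutamide (final). Signal: ONE-Glo luciferase luminescence.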

A number with no mark means an inactive call. Records with an inconclusive call do not appear. Calls of active or inactive are those of the source. Unless noted, calls come from the whole dose curve; as a rule, active = well fitted curve in the direction sought with a large enough effect in the repeat runs; inconclusive = weak or mixed curves; inactive = no such curve, though single readings can be large; an effect the other way counts as inactive or inconclusive.
% is set by controls: 0 for no effect and ±100 for the full control effect.

Sequence of Thyrotropin receptor (Homo sapiens) (P16473 whole entry, looked up): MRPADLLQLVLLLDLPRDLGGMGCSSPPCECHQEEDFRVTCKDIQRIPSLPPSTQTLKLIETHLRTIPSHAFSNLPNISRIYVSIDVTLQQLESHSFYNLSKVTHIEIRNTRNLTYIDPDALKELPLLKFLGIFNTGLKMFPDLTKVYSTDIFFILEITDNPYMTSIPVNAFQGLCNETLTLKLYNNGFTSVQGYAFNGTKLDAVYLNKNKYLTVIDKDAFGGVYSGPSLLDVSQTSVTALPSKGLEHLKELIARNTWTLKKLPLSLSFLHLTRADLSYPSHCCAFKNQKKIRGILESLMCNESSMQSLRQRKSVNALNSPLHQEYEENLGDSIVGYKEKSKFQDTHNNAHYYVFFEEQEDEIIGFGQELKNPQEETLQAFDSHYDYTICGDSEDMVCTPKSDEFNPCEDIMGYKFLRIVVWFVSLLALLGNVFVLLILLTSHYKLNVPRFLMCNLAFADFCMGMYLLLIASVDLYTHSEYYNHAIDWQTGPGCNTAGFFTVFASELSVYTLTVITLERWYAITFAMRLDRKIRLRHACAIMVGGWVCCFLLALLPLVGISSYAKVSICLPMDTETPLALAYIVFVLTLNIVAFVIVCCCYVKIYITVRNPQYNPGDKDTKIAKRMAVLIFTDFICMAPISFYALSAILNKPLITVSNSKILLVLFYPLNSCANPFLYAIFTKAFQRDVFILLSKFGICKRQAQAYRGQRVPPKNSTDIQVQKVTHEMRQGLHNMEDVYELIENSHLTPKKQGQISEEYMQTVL
Sequence of Estrogen receptor beta (Homo sapiens) (Q92731 whole entry, looked up): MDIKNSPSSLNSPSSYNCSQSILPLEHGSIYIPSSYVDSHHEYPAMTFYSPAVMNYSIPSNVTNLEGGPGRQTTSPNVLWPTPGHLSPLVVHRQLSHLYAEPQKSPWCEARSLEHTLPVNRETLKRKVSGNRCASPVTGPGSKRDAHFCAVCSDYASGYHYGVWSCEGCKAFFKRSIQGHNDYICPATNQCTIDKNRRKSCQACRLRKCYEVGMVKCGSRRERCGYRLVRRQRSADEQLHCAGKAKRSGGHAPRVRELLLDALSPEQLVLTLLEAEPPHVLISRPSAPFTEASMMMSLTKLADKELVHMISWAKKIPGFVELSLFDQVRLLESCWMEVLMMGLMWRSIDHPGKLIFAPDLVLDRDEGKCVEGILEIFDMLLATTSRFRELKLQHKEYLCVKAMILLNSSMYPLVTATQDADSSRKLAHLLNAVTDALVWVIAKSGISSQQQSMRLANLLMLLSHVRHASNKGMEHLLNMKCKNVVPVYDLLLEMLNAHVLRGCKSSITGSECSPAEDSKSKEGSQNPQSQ
Sequence of Androgen receptor (Homo sapiens) (P10275 whole entry, looked up): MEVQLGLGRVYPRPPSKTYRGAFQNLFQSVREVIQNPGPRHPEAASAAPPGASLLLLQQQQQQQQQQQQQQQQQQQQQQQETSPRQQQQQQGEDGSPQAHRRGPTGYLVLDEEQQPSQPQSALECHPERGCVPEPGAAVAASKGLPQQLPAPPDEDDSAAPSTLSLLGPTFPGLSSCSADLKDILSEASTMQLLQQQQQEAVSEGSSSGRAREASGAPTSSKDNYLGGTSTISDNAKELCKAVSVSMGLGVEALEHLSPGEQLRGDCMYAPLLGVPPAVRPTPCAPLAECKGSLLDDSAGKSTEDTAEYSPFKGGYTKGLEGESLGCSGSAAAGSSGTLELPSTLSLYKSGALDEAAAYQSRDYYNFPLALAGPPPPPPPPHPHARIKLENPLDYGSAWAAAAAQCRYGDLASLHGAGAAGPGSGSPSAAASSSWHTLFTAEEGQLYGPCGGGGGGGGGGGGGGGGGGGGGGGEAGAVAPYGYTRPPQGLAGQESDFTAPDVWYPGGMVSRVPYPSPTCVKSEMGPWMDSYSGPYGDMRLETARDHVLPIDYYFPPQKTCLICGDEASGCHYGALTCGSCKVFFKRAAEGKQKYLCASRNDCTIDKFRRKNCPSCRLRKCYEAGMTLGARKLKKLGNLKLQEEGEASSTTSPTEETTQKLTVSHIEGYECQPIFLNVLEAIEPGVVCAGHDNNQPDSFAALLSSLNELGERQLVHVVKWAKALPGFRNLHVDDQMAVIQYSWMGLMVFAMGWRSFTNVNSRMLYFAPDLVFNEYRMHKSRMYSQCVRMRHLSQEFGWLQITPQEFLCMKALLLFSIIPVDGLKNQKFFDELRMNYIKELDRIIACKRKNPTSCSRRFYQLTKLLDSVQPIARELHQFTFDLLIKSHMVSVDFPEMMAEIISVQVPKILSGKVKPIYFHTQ

Regarding `CC(C)(C)C(=O)C(Oc1ccc(Cl)cc1)n1cncn1` (centres undefined), the outcome in assay [1], in assay [4], in assay [7] and in assay [9] was inactive. In addition, the Potency entry in assay [2], in assay [3], in assay [5], in [6], in assay [8] and in assay [10] was “inactive” throughout. Besides, the Potency entry in assay [11], in assay [12], in assay [13] and in [14] was “inactive” each time.

On to `CCc1cc2c(s1)-n1c(C)nnc1CN=C2c1ccccc1Cl`, for which the outcome in assay [1], in assay [4], in [7] and in assay [9] was inactive. The Potency in [2] is 18.8 µM (active). Further, in [15], the PLD induction was -2.33% [at 1.53 µM]. For the same compound, the Potency result in assay [3], in assay [6], in [11], in assay [12], in assay [13] and in [14] was “inactive” throughout. Also, in [16], the Potency result is “inactive”.

Take `COP(=S)(OC)Oc1ccc(S(N)(=O)=O)cc1`: the outcome in [1], in assay [15], in [4] and in assay [7] was inactive. For the same compound, the Potency result in assay [2], in assay [3], in assay [5], in [6], in assay [8] and in assay [10] was “inactive” in each case. For the same compound, the Potency result in assay [11], in assay [12], in assay [13], in assay [14], in assay [17] and in assay [16] was “inactive” in each case.

As to `O=C1OC(c2ccc(O)c(S(=O)(=O)O)c2)(c2ccc(O)c(S(=O)(=O)O)c2)c2c(Br)c(Br)c(Br)c(Br)c21`, the outcome in assay [1], in [15], in assay [4], in assay [7] and in assay [9] was inactive. The Potency result in assay [2], in assay [3], in assay [5], in [6], in assay [8] and in [10] was “inactive” throughout. Moreover, the Potency result in assay [11], in [12], in assay [13], in assay [14], in [17] and in assay [18] was “inactive” each time. The Potency entry in assay [16] is “inactive”.

As to `Cc1nnc2n1-c1sc(CCC(=O)N3CCOCC3)cc1C(c1ccccc1Cl)=NC2`, the result in assay [1], in [15], in assay [4] and in assay [7] was inactive. Besides, the Potency entry in assay [2], in [3], in assay [5], in [6], in assay [8] and in assay [11] was “inactive” throughout. In addition, the Potency entry in assay [12], in assay [13], in assay [14], in assay [17], in assay [18] and in assay [16] was “inactive” in each case.

Take `CC(C)NCC(O)c1ccc(N)c(C#N)c1` (centres undefined): the outcome in [1], in [15], in assay [4], in [7] and in assay [9] was inactive. The Potency result in assay [2], in assay [3], in assay [5], in [6], in assay [8] and in assay [11] was “inactive” in each case. Moreover, the Potency result in assay [12], in [13], in assay [14], in assay [18] and in assay [16] was “inactive” throughout.

For `Cc1ncsc1CCCl`, the result in assay [1], in [15], in assay [4], in assay [7] and in [9] was inactive. The Potency entry in [2], in [3], in [5], in assay [6], in assay [8] and in assay [10] was “inactive” each time. Besides, the Potency entry in assay [11], in assay [12], in [13], in assay [14], in [17] and in assay [18] was “inactive” each time. Moreover, the Potency entry in assay [16] was “inactive”.

As to `COc1cc(OC)nc(Oc2cccc(Oc3nc(OC)cc(OC)n3)c2C(=O)O)n1`, the result in assay [1], in assay [4] and in assay [7] was inactive. Besides, the Potency entry in assay [19], in assay [3], in [5], in assay [6], in assay [10] and in assay [11] was “inactive” throughout. The Potency result in assay [12], in assay [20], in assay [13] and in [16] was “inactive” in each case.
